Pf growth 48h = P. falciparum growth inhibition at 48 hours (one generation). AID 504832. Potency, µM (top dose mostly 28.7 µM), actives largely listed as inhibitors. actives 5.9% (n = 310,000). P. falciparum luciferase growth in erythrocytes, 48 h
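Here the parasites carry a stable luciferase gene and grow inside erythrocytes in Albumax-based RPMI medium with compound for one erythrocytic cycle. Activity is scored as loss of luminescent signal.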
AMA1-RON2 inh = disrupts binding of P. falciparum AMA1 to RON2 | actives 0.2% (n = 360,000) | AID 720542 | Potency, µM (doses to about 58.2 µM), hits mostly inhibitors | AlphaScreen AMA1-biotinylated RON2 peptide binding; further: nearly all actives have a fitted effect of over 45% in size
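AMA1 (3D7) with his tag at 25 nM final met compounds first, then biotinylated RON2 peptide at 25 nM; detection used donor plus acceptor beads, 10 µg/mL apiece, read by AlphaScreen after 30 min at room temperature.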
HCV inhibitor = blocks hepatitis C virus; Huh7.5.1 HCVcc-Cre infection, luciferase reporter, 44 h; Potency, µM (highest dose often 41.8 µM), most hits filed as inhibitors; actives 3.4% (n = 340,000); AID 651820
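Reporter virus HCVcc-Cre (~0.5 moi) infects cells exposed to compound; seeding density 1,000 cells/well with 4 h settling beforehand. Luminescence, 15 sec read, taken 44 h post-infection following a 15 min RT substrate incubation.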
Pf growth 96h = P. falciparum growth inhibition at 96 hours; P. falciparum luciferase reporter growth, 96 h; Potency, µM (top dose mostly 28.7 µM), actives largely listed as inhibitors; actives 6.9% (n = 320,000); AID 504834
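Cell-based qHTS: luciferase-tagged P. falciparum in erythrocytes (2% hematocrit, 0.05% parasitemia final) incubated with compounds for 96 hours, 37 C, 5% CO2; luciferase detection reagent then added and luminescence measured.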
Each line names hits and unclear results; the compound was inactive in the other large screens. This is a sample that favours compounds with a hit; in the whole collection about 11% have one here. The call rests on the fitted dose curve; in most records, active means well fitted curve in the direction sought with a large enough effect; inconclusive means small, poorly fitted or top-dose-only effect, or another doubt; inactive means no such curve, though single readings can be large; an effect the other way counts as inactive or inconclusive.

O=C(CC(=O)c1cccs1)c1ccncc1	none (no result: Pf growth 48h, Pf growth 96h)
Cc1ccccc1C(=O)N(C)[C@H]1C[C@H]2c3[nH]c4ccccc4c3CCN2C(=O)[C@H]1[C@H](C)O	none (no result: Pf growth 48h, HCV inhibitor, Pf growth 96h)
Cc1ccnc(Nc2nc(-c3c(C)nc4sccn34)cs2)c1	Pf growth 48h 3.3µM, HCV inhibitor 13µM, Pf growth 96h inconclusive
CCn1c(SCC(=O)Nc2nc3c(s2)CCCC3)nnc1-c1ccccc1	Pf growth 48h 2.1µM (no result: HCV inhibitor)
Cc1cccn2c(=O)c3cc(C#N)c(=NC(=O)c4ccccc4)n(Cc4ccco4)c3nc12	HCV inhibitor 4µM (no result: Pf growth 48h, Pf growth 96h)
Cc1cccc(NC2SC(=O)NC2=O)c1 (stereo unspecified)	none
CC(=O)O[C@H]1C[C@H](O[C@H]2[C@@H](O)CC(O[C@H]3[C@@H](O)C[C@H](O[C@H]4CC[C@@]5(C)[C@H](CC[C@@H]6[C@@H]5CC[C@]5(C)[C@@H](C7=CC(=O)OC7)CC[C@]65O)C4)O[C@@H]3C)O[C@@H]2C)O[C@H](C)[C@H]1O[C@@H]1O[C@H](CO)[C@@H](O)[C@H](O)[C@H]1O (stereo partly specified)	Pf growth 48h inconclusive, Pf growth 96h 4.8µM (no result: AMA1-RON2 inh, HCV inhibitor)
C=CCN1C(=O)c2ccccc2Sc2ccc(C(=O)N3CCC4(CC3)OCCO4)cc21	Pf growth 48h inconclusive, HCV inhibitor inconclusive, Pf growth 96h 10µM
c1ccc(N2CC3COc4ccccc4C3=N2)cc1 (stereo unspecified)	none (no result: Pf growth 48h, Pf growth 96h)
O=C(NCc1ccccc1CN1CCCC1)C1CCN(C(=O)c2ccc(Cl)cc2)CC1	none (no result: Pf growth 48h, HCV inhibitor, Pf growth 96h)
CCS(=O)(=O)N1CCN(c2ccc(C(=O)NC34CC5CC(CC(C5)C3)C4)cc2[N+](=O)[O-])CC1	Pf growth 48h 5.9µM, Pf growth 96h 5.9µM
CC(=O)N1CCc2c(sc(NC(=O)C3CCCN3S(=O)(=O)c3cccs3)c2C(N)=O)C1 (stereo unspecified)	Pf growth 48h inconclusive, Pf growth 96h inconclusive
CCOC(=O)C1(C)CCCCCN1C(=O)c1ccc(C(=O)OC)cc1 (stereo unspecified)	none (no result: Pf growth 48h, HCV inhibitor, Pf growth 96h)
CCOC(=O)C1=C(C)NC(C)=C(C(=O)OC)C1c1cccc([N+](=O)[O-])c1 (stereo unspecified)	Pf growth 48h 5.9µM, HCV inhibitor inconclusive, Pf growth 96h inconclusive
Cc1cccc2c1NC(=O)C2=Nc1ccc(Cl)cc1	Pf growth 96h inconclusive
CS(=O)(=O)c1ccc2nc(NC(=O)CCNC(=O)c3ccccc3Cl)sc2c1	Pf growth 48h 10µM
Cc1ccc(NC(=O)COc2cccc(Oc3ccccc3)c2)cc1S(=O)(=O)N1CCOCC1	Pf growth 48h 10µM, HCV inhibitor 3.2µM, Pf growth 96h inconclusive
N#CC1=C(N)SC(N)=C(C#N)C1c1ccc(C(F)(F)F)cc1	Pf growth 96h 9.28µM (no result: AMA1-RON2 inh)
O=C(Nc1nc2ccccc2n1CCOc1ccc(Cl)cc1)c1ccco1	HCV inhibitor inconclusive, Pf growth 96h inconclusive (no result: Pf growth 48h)
COc1ccccc1N(CC(O)COc1ccccc1)S(=O)(=O)c1ccccc1 (stereo unspecified)	Pf growth 48h inconclusive, Pf growth 96h inconclusive
O=C1OC2(CCCCC2)CC2=C1C1O[C@](c3ccsc3)(Cc3c1ccc1ccccc31)O2	Pf growth 96h inconclusive (no result: AMA1-RON2 inh, HCV inhibitor)
NC(=O)c1sc2nnc(-c3ccccc3)c(-c3ccccc3)c2c1N	none
CCC[N+]12CCC(CC1)C(C(O)(c1ccccc1)c1ccccc1)C2 (stereo unspecified)	Pf growth 48h inconclusive, Pf growth 96h 5.2µM
CCc1nnc(NC(=O)CSc2nnc(-c3ccccc3O)n2CC)s1	Pf growth 96h inconclusive (no result: Pf growth 48h)
CN(C)C(CNC(=O)c1ccc2c(=O)n(-c3ccccc3F)c(=S)[nH]c2c1)Cc1ccccc1 (stereo unspecified)	Pf growth 48h inconclusive, HCV inhibitor 2.2µM, Pf growth 96h inconclusive
COc1ccc(CCNC(=O)CCCn2c(=S)[nH]c3ccsc3c2=O)cc1OC	none (no result: Pf growth 48h, HCV inhibitor, Pf growth 96h)
O=C1Nc2ccc(NS(=O)(=O)c3cccs3)c3cccc1c23	Pf growth 96h 10µM
CC(=O)Oc1ccc(N(C(C)=O)S(=O)(=O)c2ccc(C)c([N+](=O)[O-])c2)cc1	Pf growth 96h 2.6µM
O=C(CSc1ccc(F)cc1)N1CCOCC1	none
COc1ccc(CN(C(=O)/C=C/C(=O)c2ccc(OC)cc2O)C(C(=O)NC2CCCCC2)c2ccncc2)cc1 (stereo unspecified)	Pf growth 48h 12µM
CCN(CC)CCCOc1ccc(Cl)c(Cl)c1	HCV inhibitor inconclusive, Pf growth 96h inconclusive
CCCCCCOc1ccc(CN2CCN(CCO)CC2)cc1	HCV inhibitor 10µM (no result: Pf growth 96h)
CC(=O)NC(CC(=O)OCC(=O)N1CCc2ccccc21)c1ccccc1 (stereo unspecified)	none (no result: Pf growth 48h)
CCN(CC)S(=O)(=O)c1ccc(N2CCCC2)c(C(=O)OCC(=O)Nc2cc(C)on2)c1	Pf growth 96h inconclusive
COc1ccc(NS(=O)(=O)c2ccc(NC(=O)c3ccc(CN4CCOCC4)cc3)cc2)cc1	Pf growth 48h 15µM, HCV inhibitor 1.4µM
CC1CCC(=O)N(CCC#N)CC1 (stereo unspecified)	none
COc1ccc(C(=O)c2sc(Nc3ccccc3)nc2N)cc1	Pf growth 48h inconclusive, Pf growth 96h inconclusive
CCOC(=O)c1ccc(S(=O)(=O)N2CCN(C3CC(=O)N(c4ccccc4C(F)(F)F)C3=O)CC2)cc1 (stereo unspecified)	Pf growth 48h 13µM, Pf growth 96h 12µM
C=C(CCO)C1=CCN(S(=O)(=O)C(C)(C)C)[C@H]1CCO	none (no result: Pf growth 48h, Pf growth 96h)
O=c1c(O)cccc2cc(O)c(O)c(O)c12	AMA1-RON2 inh 2.5µM, Pf growth 96h inconclusive
CCOc1ccccc1NC(=O)NCc1ccccc1F	HCV inhibitor 11µM
C[n+]1ccc(C(=O)N/N=C/c2ccco2)cc1	none
CC(C)(C)NC(=O)C(c1ccc(O)cc1)N(C(=O)CCC(=O)Nc1nccs1)c1ccc(F)cc1 (stereo unspecified)	Pf growth 48h inconclusive, Pf growth 96h 10.4µM
CC(OC(=O)CCCN=C1NS(=O)(=O)c2ccccc21)C(=O)Nc1ccc(F)c(F)c1F (stereo unspecified)	none
COc1ccc(CCNC(=O)CCS(=O)(=O)c2ccc3nc(C)sc3c2)cc1OC	none
COc1ccc(-c2csc(Nc3ccc(C)cn3)n2)cc1OC	HCV inhibitor 13µM
CCN(CC)CCOc1ccc(/C(=C(\Cl)c2ccccc2)c2ccccc2)cc1	Pf growth 48h 2.08µM, AMA1-RON2 inh inconclusive, HCV inhibitor 11.2µM, Pf growth 96h 2.33µM
O=C1/C(=C/c2cccs2)N=C(c2cccs2)N1Nc1ccccc1	HCV inhibitor 14.1µM (no result: Pf growth 96h)
COc1ccc(COC(=O)Oc2ccc(CNC(C)=O)cc2OC)c([N+](=O)[O-])c1	none
Cc1cc(C)c(-n2c(C)cc(/C=C3/NC(=O)NC3=O)c2C)c(C)c1	Pf growth 48h inconclusive, Pf growth 96h 5.9µM
CCOC(=O)C1=CCN(S(=O)(=O)c2ccccc2Cl)C1c1cccc(Br)c1 (stereo unspecified)	none (no result: Pf growth 48h, HCV inhibitor, Pf growth 96h)
NS(=O)(=O)c1ccc(CNC(=O)c2cc(-c3cccnc3)nc3ccc(Br)cc23)cc1	Pf growth 96h inconclusive
CC(C)C[C@H]1CNC(=S)N1C[C@H]1CCCN1C[C@H](Cc1ccccc1)N1C[C@H](Cc2ccc(O)cc2)N(CC2CCCCC2)C1=S	none (no result: Pf growth 48h, HCV inhibitor, Pf growth 96h)
CCOC(=O)C1CCN(C(=O)CCCn2nc(CC)n3c(cc4occc43)c2=O)CC1	HCV inhibitor inconclusive, Pf growth 96h inconclusive
CNCCOc1ccccc1OC(C)C	Pf growth 96h 10µM
COc1ccc(-n2nnc3c(=O)n(CC(=O)Nc4cc(C)on4)cnc32)cc1OC	Pf growth 48h inconclusive

Source: PubChem BioAssay (National Center for Advancing Translational Sciences (NCATS))
